Screens deposited in PubChem by National Center for Advancing Translational Sciences (NCATS).
A selection: hits, their analogues and other compounds. The true share with any hit is near 2.4%.
D2 ag-1 = Beta-Arrestin HTS for Positive Allosteric Modulators of the Human D2 Dopamine Receptor: Agonists | D(2) dopamine receptor (Homo sapiens), P14416 | DiscoveRx PathHunter D2 beta-arrestin, luminescence, 90 min; 100% = 57 uM dopamine signal | activation, % (concentration not given with the values) | actives 0.084% (n = 360,000); in the data active = activation above about 40%
Target sequence (P14416 whole entry, looked up): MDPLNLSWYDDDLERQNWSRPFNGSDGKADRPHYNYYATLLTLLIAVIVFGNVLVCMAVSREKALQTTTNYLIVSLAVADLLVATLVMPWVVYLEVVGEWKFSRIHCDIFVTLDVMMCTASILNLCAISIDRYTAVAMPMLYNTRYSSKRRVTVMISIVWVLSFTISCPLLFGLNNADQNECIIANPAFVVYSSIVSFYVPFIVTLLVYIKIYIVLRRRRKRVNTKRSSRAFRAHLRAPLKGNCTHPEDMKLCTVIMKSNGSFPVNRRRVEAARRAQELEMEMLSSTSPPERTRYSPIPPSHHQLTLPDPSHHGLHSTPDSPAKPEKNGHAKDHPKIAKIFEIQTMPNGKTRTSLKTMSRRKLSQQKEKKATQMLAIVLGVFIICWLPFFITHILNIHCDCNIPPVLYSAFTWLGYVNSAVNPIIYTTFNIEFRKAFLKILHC
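Agonist mode: compounds alone added to overnight-plated D2 PathHunter cells for 90 min at 37 C, with 57 uM final dopamine (EC100) defining full response. Beta-arrestin recruitment detected by chemiluminescent reagent, read after 1 h at ambient temperature.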
D2 PAM-1 = Beta-Arrestin HTS for Positive Allosteric Modulators of the Human D2 Dopamine Receptor: Potentiators; D(2) dopamine receptor (Homo sapiens), P14416; DiscoveRx D2 beta-arrestin cells, luminescence, 90 min; 100% = 57 uM dopamine signal; potentiation, % (test concentration not listed); actives 0.23% (n = 360,000); AID 624464, 2012; in the data active = potentiation above about 50%
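PathHunter D2 cells, attached overnight at 37 deg C, received compound in DMSO plus dopamine at EC20 (50 nM final) for 90 min at 37 deg C. Beta-arrestin recruitment was read as luminescence after 1 h with detection reagent at ambient temperature.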
D2 PAM-2 = HTS Assay for Positive Allosteric Modulators of the Human D2 Dopamine Receptor: Primary Screen for Potentiators | actives 0.34% (n = 340,000) | AID 485347, 2010 | potentiation, % at 10 µM | HEK293 T-REx D2, calcium flux, EC20 dopamine potentiation;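 active = potentiation over 3 SD above the plate norm, cut at about 30% in these data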
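Calcium flux readout, no-wash dye, 1 read/s. Inducible HEK293 Trex D2 line, overnight 30 C. Compound alone 180 s (agonist flags), then EC20 dopamine, another 180 s to score potentiation.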
D2 ag-2 = HTS Assay for Allosteric Agonists of the Human D2 Dopamine Receptor: Primary Screen for Agonists. D(2) dopamine receptor (Homo sapiens), P14416. HEK293 T-REx D2 cells, calcium flux agonist mode. activation, % at 2 µM. actives 0.53% (n = 340,000). AID 485358, 2010;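 active = activation over 3 SD above normal in the single-dose calcium agonist read, cut at about 30% in these data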
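Tetracycline-induced HEK293 T-REx cells with force-coupled D2 receptor, plated overnight at 30 C, loaded with no-wash calcium dye. After a 10 s baseline, compound was pin-added and calcium flux read kinetically for 180 s; calcium rises flagged agonists.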
D2 antag = HTS Assay for Allosteric Antagonists of the Human D2 Dopamine Receptor: Primary Screen for Antagonists; D(2) dopamine receptor (Homo sapiens), P14416; HEK293 TREx D2 cells, calcium flux, dopamine EC80; inhibition, % at 10 µM; actives 2% (n = 340,000); AID 485344, 2010; in the data active = inhibition above about 30%; inactive = below that, where a call was filed
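Read-out: kinetic calcium fluorescence (1 cycle/s) in inducible HEK293 T-REx D2 cells after an EC80 dopamine addition that followed 180 s compound preincubation. Loss of the dopamine response indicates antagonism.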
Hits are given with their value; - = inactive; ? = inconclusive; . = no result shown.

SMILES	D2 ag-1	D2 PAM-1	D2 PAM-2	D2 ag-2	D2 antag
CC(CCc1ccccc1)NC(=O)c1ccccc1 (stereo unspecified)	-	-	-	.	.
Cc1ccc(NC(=O)Cn2c(=O)n(Cc3nc(C)no3)c(=O)c3ccccc32)c(Cl)c1	.	.	-	-	.
Cc1cc(=O)[nH]c(NN=C2CCC(C(C)(C)C)CC2)n1 (stereo unspecified)	-	-	32	-	-
Cc1ccc2c(C)c(C(=O)Nc3c(C)n(C)n(-c4ccccc4)c3=O)oc2c1C	44.9	-	-	-	-
CC(=O)c1ccc[n+](CC(=O)NC(C)c2ccccc2)c1 (stereo unspecified)	-	-	-	-	-
CC1CCN(CCOc2ccc(Cl)c(Cl)c2)CC1	-	-	-	-	84
CC1=C(C)/C(=N\OS(=O)(=O)c2ccc(C)cc2)C=CC1=O	48.1	67.0	-	.	.
CN(CC(=O)NCCc1ccc(S(N)(=O)=O)cc1)CC(=O)Nc1ccc(Cl)c(C(F)(F)F)c1	-	-	.	.	.
O=C(NCCS(=O)(=O)N1CCN(c2ccc(F)cc2)CC1)c1ccco1	-	-	-	-	33
COc1ccc([N+](=O)[O-])cc1NCc1cccnc1	-	-	-	-	-
Cc1cccc(N2CCN(C(=O)CCS(=O)(=O)c3ccc4c(c3)oc(=O)n4C)CC2)c1C	-	-	-	-	-
Cc1cccc(Nc2nc(N)nc(CN3CCN(c4ccccc4F)CC3)n2)c1	-	-	.	.	.
COc1ccc(/C=C2\SC(=S)N(CCC(=O)N3CCCCC3)C2=O)cc1	-	-	-	-	-
C=CCOc1ccc(/C=C/C(=O)OCC(=O)NC2CCCCCCC2)cc1	-	-	-	-	42.6
CCC(C)c1ccccc1OCCCN(C)Cc1ccccc1 (stereo unspecified)	-	-	-	-	35
Cc1nn(Cc2ccccc2)c(C)c1NC(=O)c1ccc([N+](=O)[O-])cc1[N+](=O)[O-]	?	88	-	-	-
CCOC(=O)c1oc2ccc(S(=O)(=O)n3nc(-c4ccc(C)cc4)cc3N)cc2c1C	-	-	-	-	35
COc1cc2nc(/C=C/c3ccc(N(C)C)cc3)sc2cc1SC	-	-	-	67	-
CCCCc1nc(N2CCN(C(=O)c3ccco3)CC2)c(C#N)c2c1CCCC2	-	-	-	-	31
CCOC(=O)c1c(C)[nH]c(C)c1S(=O)(=O)NCC(=O)N(C)c1ccc(C)c(C)c1	.	.	-	-	.
CN1C(=O)c2ccccc2Sc2ccc(NC(=O)N3CCN(c4ccc(F)cc4)CC3)cc21	.	.	-	-	.
CCCCC(=O)N/N=C/c1ccc(N2CCOCC2)c([N+](=O)[O-])c1	-	-	-	-	59
CCCCC(=O)N1CCN(c2ccc(OC)cc2[N+](=O)[O-])CC1	-	-	-	-	30
CC(C)(CNC(=O)c1ccc(-c2ccccc2Cl)o1)N1CCOCC1	-	-	-	-	40
CCOC(=O)c1cc(-c2ccc(OC)cc2)n(CCC(=O)Nc2nc3ccc(OCC)cc3s2)c1C	.	.	-	-	.
SMILES	D2 ag-1	D2 PAM-1	D2 PAM-2	D2 ag-2	D2 antag
COCCn1c(-c2ccc(NC(C)=O)cc2)nc2c1c(=O)[nH]c(=O)n2CC(C)C	-	-	-	-	31
CCOC(=O)COc1ccc(F)cc1C(=O)c1ccn2nc(-c3ccc(Cl)cc3)cc2n1	.	.	-	-	.
O=C(O)c1cccc(N/N=C/c2sc(N3CCOCC3)nc2-c2ccccc2)c1	-	112.0	-	-	-
CCCNCC(O)COc1ccccc1C(=O)CCc1ccccc1 (stereo unspecified)	.	.	.	.	35
S=c1[nH]nc(Cc2c[nH]c3ccccc23)o1	-	-	-	-	41
COc1ccc(CNS(=O)(=O)c2ccc(N3CCCCS3(=O)=O)cc2)cc1	.	.	-	-	.
Cc1ccsc1C(=O)NNC(=O)c1csc(N2CCOCC2)n1	-	-	-	-	32
Cc1nc(C)c(CCNS(=O)(=O)c2ccc(F)cc2)s1	.	.	-	-	.
CN(Cc1ccccc1)C(=O)c1ccc(NC(=O)Cc2ccc(NC(=O)C3CCN(C(=O)C4CCC4)CC3)cc2)cc1	-	.	.	.	.
CNC(=O)CSc1nnc(COc2ccc([N+](=O)[O-])cc2)n1C	-	-	.	-	76
Cc1ccc(Cl)cc1NC(=O)C(NS(=O)(=O)c1ccc2c(c1)CCC(=O)N2)c1ccccc1 (stereo unspecified)	.	.	-	-	.
